Results: the supplement of paper PMC11732987, “Enantioselective OTUD7B fragment discovery through chemoproteomics screening and high-throughput optimisation” (Communications Chemistry, 2025)

Experiments:
Test in all cases: log2 ratio of Biotin-Ahx-Ub-VS probe labelling (fragment/DMSO); higher = less target engagement (more negative = stronger competition), active = hit call of the paper (q ≤ 0.05, log2 ratio ≤ -1)
Conditions in all cases: compound concentration: 200 uM; treatment time: 3 h
[1] = target: T1, USP19 (UniProt O94966)
T1 sequence (whole entry): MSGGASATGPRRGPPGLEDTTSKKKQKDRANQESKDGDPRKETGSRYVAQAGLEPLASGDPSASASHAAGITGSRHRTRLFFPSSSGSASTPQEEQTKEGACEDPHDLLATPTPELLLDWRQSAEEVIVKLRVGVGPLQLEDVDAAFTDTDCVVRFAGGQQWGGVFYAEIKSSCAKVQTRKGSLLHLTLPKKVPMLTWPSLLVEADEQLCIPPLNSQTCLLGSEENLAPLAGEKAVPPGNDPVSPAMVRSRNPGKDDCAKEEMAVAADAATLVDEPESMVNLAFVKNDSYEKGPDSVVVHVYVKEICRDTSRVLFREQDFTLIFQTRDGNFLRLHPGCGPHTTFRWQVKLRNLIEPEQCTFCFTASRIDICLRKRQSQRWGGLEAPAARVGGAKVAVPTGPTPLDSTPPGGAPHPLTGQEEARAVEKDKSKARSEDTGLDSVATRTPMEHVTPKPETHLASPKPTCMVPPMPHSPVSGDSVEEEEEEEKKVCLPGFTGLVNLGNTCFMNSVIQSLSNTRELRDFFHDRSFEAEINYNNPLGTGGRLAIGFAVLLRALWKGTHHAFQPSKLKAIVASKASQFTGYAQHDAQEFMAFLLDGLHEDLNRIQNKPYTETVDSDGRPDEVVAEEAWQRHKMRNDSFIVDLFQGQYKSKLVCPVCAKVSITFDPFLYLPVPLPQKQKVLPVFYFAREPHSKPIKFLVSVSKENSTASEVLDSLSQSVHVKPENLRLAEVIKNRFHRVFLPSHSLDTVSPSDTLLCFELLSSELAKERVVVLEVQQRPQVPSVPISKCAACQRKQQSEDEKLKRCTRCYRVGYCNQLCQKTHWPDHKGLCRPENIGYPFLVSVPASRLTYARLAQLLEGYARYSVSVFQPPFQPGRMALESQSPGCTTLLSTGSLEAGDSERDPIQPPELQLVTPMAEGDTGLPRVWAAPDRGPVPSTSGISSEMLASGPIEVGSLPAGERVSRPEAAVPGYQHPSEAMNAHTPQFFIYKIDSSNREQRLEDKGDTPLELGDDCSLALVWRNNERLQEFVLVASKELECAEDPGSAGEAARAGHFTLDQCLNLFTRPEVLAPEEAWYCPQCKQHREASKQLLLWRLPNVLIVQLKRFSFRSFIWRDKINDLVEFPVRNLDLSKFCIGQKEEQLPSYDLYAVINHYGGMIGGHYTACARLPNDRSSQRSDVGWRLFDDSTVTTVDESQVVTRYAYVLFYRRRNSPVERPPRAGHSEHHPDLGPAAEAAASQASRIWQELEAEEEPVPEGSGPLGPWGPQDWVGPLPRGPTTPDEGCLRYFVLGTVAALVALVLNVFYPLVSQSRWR
Summary of the method: (§1)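 Average log2 ratios of fragment over vehicle were obtained by unpaired t-test from global-median-normalised Spectronaut label-free quantities. Proteins with ≥2 unique peptides were included. HEK293T lysate (495 µg per sample) was treated in triplicate with fragment at 200 µM or vehicle for 3 h, then with Biotin-Ahx-Ub-VS at 0.5 µM final for 1 h, and labelled DUBs were NeutrAvidin-enriched and run by diaPASEF LC-MS/MS.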

[2] = target: USP24 (UniProt Q9UPU5)
Chain of USP24 (Q9UPU5 whole entry): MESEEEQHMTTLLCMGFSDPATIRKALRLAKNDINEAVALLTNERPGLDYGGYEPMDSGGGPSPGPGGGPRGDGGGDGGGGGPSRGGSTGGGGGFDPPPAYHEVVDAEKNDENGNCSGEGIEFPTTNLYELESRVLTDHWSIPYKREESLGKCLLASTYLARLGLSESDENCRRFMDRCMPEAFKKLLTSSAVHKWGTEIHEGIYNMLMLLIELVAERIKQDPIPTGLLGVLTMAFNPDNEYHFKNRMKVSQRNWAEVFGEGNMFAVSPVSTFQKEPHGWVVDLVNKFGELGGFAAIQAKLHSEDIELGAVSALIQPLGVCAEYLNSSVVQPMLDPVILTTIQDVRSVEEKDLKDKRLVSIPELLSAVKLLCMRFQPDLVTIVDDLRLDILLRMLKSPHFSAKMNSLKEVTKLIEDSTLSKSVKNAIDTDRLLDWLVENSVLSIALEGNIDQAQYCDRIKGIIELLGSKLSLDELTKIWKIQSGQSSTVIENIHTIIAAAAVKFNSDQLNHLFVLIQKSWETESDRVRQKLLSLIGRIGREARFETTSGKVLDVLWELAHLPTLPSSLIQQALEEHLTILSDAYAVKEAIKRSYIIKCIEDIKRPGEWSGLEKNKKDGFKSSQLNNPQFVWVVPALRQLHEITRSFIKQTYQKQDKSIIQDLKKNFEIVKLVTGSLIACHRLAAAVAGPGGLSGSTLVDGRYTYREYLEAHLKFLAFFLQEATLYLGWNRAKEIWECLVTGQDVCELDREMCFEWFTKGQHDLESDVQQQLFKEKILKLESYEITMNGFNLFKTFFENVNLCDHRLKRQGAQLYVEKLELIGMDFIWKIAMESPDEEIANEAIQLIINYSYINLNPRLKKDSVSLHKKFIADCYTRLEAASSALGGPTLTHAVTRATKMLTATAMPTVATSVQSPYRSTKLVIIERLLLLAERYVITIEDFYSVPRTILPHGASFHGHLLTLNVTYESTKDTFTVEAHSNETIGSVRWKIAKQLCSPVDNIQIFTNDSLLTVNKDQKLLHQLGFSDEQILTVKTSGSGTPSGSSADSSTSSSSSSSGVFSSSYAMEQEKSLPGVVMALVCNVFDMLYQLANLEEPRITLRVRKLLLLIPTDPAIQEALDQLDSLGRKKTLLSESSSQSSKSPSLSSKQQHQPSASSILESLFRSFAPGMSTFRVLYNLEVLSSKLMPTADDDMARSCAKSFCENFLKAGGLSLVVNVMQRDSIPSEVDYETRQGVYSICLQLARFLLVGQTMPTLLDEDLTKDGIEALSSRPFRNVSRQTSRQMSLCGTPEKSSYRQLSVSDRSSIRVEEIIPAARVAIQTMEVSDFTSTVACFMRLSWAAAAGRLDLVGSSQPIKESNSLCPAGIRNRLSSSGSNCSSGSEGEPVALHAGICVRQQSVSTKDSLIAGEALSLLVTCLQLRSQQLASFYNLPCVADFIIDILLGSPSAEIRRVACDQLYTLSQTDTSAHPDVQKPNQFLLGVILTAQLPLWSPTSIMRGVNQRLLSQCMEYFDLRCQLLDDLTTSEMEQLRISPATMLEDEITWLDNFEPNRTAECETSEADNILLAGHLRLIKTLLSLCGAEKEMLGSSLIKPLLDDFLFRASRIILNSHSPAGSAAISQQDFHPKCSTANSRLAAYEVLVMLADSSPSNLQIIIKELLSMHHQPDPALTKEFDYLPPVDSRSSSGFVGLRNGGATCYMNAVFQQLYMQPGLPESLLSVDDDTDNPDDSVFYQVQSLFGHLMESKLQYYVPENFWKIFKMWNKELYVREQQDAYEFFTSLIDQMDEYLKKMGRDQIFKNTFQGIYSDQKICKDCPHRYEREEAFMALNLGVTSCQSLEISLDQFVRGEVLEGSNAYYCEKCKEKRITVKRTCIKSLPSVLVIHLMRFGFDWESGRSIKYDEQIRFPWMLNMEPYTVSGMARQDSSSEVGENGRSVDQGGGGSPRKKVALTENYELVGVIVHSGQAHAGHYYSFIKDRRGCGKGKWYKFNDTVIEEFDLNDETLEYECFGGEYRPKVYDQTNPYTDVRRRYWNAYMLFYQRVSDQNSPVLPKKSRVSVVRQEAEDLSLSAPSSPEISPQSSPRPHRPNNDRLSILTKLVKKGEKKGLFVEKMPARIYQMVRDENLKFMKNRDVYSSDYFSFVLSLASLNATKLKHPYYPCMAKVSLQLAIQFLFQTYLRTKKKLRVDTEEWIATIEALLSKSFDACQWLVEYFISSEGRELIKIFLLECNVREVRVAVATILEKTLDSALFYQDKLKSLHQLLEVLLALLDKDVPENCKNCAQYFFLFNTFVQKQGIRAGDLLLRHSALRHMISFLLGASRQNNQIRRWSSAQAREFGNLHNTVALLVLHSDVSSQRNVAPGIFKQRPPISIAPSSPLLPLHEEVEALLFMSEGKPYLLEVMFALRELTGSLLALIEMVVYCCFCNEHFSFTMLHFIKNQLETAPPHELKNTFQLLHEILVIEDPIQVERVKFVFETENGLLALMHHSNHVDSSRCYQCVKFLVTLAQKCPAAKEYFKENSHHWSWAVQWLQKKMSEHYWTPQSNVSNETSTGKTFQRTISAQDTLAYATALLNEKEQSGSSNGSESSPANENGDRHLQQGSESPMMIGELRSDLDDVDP
Summary of the method: as §1

[3] = target: T2, USP25 (UniProt Q9UHP3)
T2 sequence (whole entry): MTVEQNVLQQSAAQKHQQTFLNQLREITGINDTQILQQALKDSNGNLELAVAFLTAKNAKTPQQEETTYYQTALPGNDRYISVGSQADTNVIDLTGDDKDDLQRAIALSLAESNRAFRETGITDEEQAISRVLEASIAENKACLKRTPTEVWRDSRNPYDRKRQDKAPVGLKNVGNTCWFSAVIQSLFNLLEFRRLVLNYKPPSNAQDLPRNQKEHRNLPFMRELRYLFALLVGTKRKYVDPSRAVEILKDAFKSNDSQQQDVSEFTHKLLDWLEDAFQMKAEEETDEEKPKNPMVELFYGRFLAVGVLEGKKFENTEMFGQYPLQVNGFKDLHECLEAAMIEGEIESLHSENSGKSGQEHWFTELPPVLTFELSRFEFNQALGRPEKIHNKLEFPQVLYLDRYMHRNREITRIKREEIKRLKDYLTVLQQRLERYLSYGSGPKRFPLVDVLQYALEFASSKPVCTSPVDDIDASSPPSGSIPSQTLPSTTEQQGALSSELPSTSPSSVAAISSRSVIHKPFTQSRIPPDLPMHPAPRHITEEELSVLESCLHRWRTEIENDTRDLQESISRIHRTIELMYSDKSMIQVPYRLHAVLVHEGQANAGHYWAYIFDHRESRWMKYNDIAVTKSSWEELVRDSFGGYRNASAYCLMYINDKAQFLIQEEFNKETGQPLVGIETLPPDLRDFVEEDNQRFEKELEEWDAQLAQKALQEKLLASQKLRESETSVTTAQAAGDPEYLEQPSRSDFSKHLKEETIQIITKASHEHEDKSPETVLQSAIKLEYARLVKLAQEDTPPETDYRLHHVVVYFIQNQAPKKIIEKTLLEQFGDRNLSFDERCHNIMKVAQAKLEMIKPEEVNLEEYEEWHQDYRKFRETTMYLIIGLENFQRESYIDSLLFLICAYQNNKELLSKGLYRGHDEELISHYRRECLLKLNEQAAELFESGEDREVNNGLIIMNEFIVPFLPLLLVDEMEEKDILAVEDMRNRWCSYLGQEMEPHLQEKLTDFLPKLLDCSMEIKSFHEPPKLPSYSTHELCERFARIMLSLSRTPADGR
Summary of the method: as §1

[4] = target: T3, USP28 (UniProt Q96RU2)
T3 sequence (whole entry): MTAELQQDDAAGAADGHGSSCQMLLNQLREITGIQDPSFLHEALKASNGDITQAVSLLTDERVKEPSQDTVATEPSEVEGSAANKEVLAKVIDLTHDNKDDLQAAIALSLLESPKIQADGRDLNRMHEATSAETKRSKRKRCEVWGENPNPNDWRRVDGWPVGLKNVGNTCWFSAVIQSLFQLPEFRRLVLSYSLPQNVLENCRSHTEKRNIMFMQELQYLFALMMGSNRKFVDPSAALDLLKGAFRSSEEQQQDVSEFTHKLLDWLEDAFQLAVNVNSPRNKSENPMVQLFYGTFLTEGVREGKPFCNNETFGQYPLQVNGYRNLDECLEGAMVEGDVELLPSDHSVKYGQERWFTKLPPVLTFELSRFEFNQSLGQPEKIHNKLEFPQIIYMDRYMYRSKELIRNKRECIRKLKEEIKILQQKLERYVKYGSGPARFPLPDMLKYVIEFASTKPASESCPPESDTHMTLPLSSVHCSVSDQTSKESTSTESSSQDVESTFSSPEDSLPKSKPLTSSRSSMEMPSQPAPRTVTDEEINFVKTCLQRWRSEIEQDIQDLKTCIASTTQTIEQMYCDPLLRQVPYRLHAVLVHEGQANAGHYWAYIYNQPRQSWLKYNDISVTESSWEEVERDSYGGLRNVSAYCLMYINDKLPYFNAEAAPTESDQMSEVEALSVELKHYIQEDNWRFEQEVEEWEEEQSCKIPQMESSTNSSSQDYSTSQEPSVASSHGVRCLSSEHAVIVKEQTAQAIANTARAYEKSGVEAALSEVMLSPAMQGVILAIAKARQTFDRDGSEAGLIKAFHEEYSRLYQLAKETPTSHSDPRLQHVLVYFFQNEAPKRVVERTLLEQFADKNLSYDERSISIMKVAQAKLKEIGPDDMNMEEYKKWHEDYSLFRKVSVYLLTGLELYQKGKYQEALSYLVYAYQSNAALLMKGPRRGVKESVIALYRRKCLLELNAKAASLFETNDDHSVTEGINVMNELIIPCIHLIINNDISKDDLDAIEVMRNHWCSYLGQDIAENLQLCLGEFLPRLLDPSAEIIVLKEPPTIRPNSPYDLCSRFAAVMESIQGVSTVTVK
Summary of the method: as §1

Measured: log2 ratio of Biotin-Ahx-Ub-VS probe labelling

CC(NC(=O)CCl)c1cc2n(n1)CCCC2.Cl (centres undefined)
inactive: [1] -0.153 | [2] -0.262 | [3] -0.378 | [4] -0.582
